This passage reports composite z-score and z-score results from PubChem BioAssay.

A short description of assay [1]: compounds binding Alexa647 anti-His antibody – biochemical, small-molecule microarray, 635 nm fluorescence, artefact control for SMM control protein annotation, primary screen (AID 1128).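 Note: score merges feature fluorescence with signal-to-noise for each printed compound spot.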 The settings on record: higher = more signal.
The subject of assay [2] is Human papillomavirus type 1a E7 protein (residues 1-88). Nature of the assay: HPV1a E7 small-molecule binders, primary screen, biochemical, small-molecule microarray, residues 1-88, 635 nm (AID 1129). Conditions: small-molecule microarray binding, fluorescence 635 nm; higher = more signal.
Assay [3] has as its target Focal adhesion kinase 1 (Homo sapiens) (UniProt Q05397). Kind of assay: PTK2 protein binding on printed compound slides – biochemical, small-molecule microarray, 635/667 nm fluorescence, BSA, DTT, primary screen (AID 1130).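 Note: composite of spot emission at 667 nm and signal to noise over triplicate slides.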 The settings on record: 635 nm fluorescence, higher = more signal.
Assay [4] concerns Fibrinogen (Alexa647-labelled). Kind of assay: Alexa647-fibrinogen binding to printed small molecules – biochemical, small-molecule microarray, 635/667 nm fluorescence, artefact control for SMM control-protein annotation, profiling panel (AID 1131).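 Note: z-score merges 667 nm fluorescence with per-spot signal-to-noise over triplicate slides.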 Conditions: fibrinogen-A647 binding fluorescence, higher = more signal.
The target of assay [5] is Follistatin (Homo sapiens) (UniProt P19883). Nature of the assay: FST protein binding to printed compounds – biochemical, small-molecule microarray, 635/667 nm fluorescence, primary screen (AID 1132). Conditions: 635 nm fluorescence, higher = more signal.
Chain of Follistatin (Homo sapiens) (P19883 whole entry, looked up): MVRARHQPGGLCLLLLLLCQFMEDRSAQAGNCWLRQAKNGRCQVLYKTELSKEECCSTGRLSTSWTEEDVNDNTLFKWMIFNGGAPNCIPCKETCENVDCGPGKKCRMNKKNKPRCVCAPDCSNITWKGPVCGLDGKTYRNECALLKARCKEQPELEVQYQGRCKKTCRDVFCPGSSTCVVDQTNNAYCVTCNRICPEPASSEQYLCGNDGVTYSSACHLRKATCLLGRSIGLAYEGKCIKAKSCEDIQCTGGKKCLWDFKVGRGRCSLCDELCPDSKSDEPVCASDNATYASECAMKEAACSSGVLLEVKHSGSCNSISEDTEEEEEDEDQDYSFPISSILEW
In assay [6] the target is Fibroblast growth factor 2 (Homo sapiens) (UniProt P09038). Nature of the assay: basic fibroblast growth factor binding to printed compounds – biochemical, small-molecule microarray, 635/667 nm fluorescence, primary screen (AID 1133). Conditions: FGF2, fluorescence 635/667, higher = more signal.
Chain of Fibroblast growth factor 2 (Homo sapiens) (P09038 whole entry, looked up): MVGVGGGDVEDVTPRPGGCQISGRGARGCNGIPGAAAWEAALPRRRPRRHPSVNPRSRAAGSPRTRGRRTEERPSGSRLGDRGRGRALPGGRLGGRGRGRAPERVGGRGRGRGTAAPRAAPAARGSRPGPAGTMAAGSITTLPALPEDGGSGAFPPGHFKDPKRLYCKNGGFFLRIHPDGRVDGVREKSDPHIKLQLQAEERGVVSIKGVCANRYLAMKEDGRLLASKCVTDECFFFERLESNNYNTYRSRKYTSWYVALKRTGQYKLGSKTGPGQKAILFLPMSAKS
Assay [7] can be described thus: JC-1 mitochondrial potential readout, lung cancer cells – cell-based, A549, JC-1 fluorescence, basal, 24 h, 100 nL, profiling panel (AID 1138).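 Note: A549 lung adenocarcinoma cells under basal conditions with no added stimulus; test concentration not given here.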 Conditions: higher = more signal.
The test system of the next assay is Lefty1. Kind of assay: Lefty1 protein binding to printed compounds – biochemical, small-molecule microarray, 635/667 nm fluorescence, primary screen (AID 1139). Conditions: fluorescence 635/667, higher = more signal.
Assay [8] concerns wheat germ agglutinin (Triticum aestivum), Alexa647-labelled. Kind of assay: Alexa647-WGA lectin binding to printed small molecules – biochemical, small-molecule microarray, 635/667 nm fluorescence, artefact control for SMM control-protein annotation, profiling panel (AID 1140).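 Note: score merges 667 nm feature emission with signal to noise over triplicate slides.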 The settings on record: WGA-A647 binding, 635 nm fluorescence, higher = more signal.
Assay [9] has as its target Luciferin 4-monooxygenase (Photinus pyralis) (UniProt P08659). Nature of the assay: inhibition of purified Photinus pyralis luciferase – biochemical, luminescence, purified enzyme, 2006 set, primary screen (AID 1141).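 Note: cell-free assay with purified firefly luciferase at 100 ng per well in PBS; test concentration not given here.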 Conditions: purified firefly luciferase, SteadyGlo luminescence, 30 min; higher = more signal, called active from +8 up or from −8 down.
The subject of assay [10] is Wnt5a (protein binding on small-molecule microarray). Kind of assay: small molecules binding Wnt5a protein – biophysical, small-molecule microarray, 635/667 nm fluorescence, primary screen (AID 1142).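 Note: fluorescence read at 667 nm with signal to noise per printed feature.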 The settings on record: 635 nm fluorescence, higher = more signal.
A short description of assay [11]: ATP-based viability of Huh7 replicon cells – cell-based, CellTiter-Glo luminescence, basal, 48 h, cytotoxicity control for HCV replication inhibitor project, primary screen (AID 1143).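 Note: Huh7 hepatoma cells carrying a hepatitis C replication reporter with no stimulus; test concentration not given here.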 The settings on record: higher = more signal, called active from +8 up or from −8 down. On the technique in general: Replicon systems follow genome replication, usually without infectious particles.

A short description of assay [12]: Pseudomonas biofilm growth suppression – PAO1 strain, BacTiter-Glo luminescence, LB-PBS, primary screen (AID 1144). The settings on record: P. aeruginosa PAO1 biofilm, 12 h, higher = more signal.
Assay [13] is described as follows: basal CRE-LacZ reporter activity in PC12 – cell-based, unstimulated, primary screen (AID 1145). The settings on record: no forskolin, luminescence, 4.5 h, higher = more signal, called active from +8 up or from −8 down.
Assay [14] can be described thus: forskolin-driven CRE-LacZ activity in PC12 – cell-based, CRE-LacZ reporter, forskolin-stimulated, primary screen (AID 1146).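 Note: PC12 cells with 6xCRE LacZ reporter stimulated by forskolin 10 µM; beta-galactosidase reporter signal reflecting CREB driven transcription.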 Conditions: luminescence, 4.5 h, higher = more signal, called active from +8 up or from −8 down.
The target of assay [15] is Streptavidin (Streptomyces avidinii) (UniProt P22629). Nature of the assay: compounds binding control protein streptavidin – biophysical, small-molecule microarray, 635/667 nm fluorescence, artefact control for SMM compound annotation, primary screen (AID 1147).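 Note: signal reflects streptavidin binding to arrayed compounds as a control protein.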 The settings on record: higher = more signal.
Chain of Streptavidin (Streptomyces avidinii) (P22629 whole entry, looked up): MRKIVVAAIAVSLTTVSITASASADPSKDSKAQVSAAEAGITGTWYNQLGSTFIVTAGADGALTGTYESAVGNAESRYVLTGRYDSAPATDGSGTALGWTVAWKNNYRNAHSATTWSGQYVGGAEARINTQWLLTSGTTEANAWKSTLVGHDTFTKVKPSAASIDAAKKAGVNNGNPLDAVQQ
Assay [16] can be described thus: probe aInhba binding on compound microarray – biochemical, small-molecule microarray, 635/667 nm fluorescence, primary screen (AID 1148).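 Note: score merges 667nm spot fluorescence with signal-to-noise for antibody binding to printed compounds.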 Conditions: higher = more signal.
Assay [17] addresses Torsin-1A (Homo sapiens) (UniProt O14656). Nature of the assay: TOR1A wild-type binding on microarray – cell lysate, small-molecule microarray, lysate, 635/667 nm, primary screen (AID 1149). Conditions: COS7 hTOR1A-WT lysate, 635 nm fluorescence, higher = more signal.
The target is the same in assay [18]. Kind of assay: torsin A mutant lysate binding on microarrays – cell lysate, small-molecule microarray, COS7 lysate, 635/667 nm fluorescence, primary screen (AID 1150).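 Note: score pools 667 nm emission and signal to noise measuring lysate protein binding.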 The settings on record: COS7 hTOR1A mutant lysate, 635 nm fluorescence, higher = more signal.
Assay [19] concerns Sonic hedgehog protein (Shh). Kind of assay: Sonic hedgehog microarray binding compounds – biochemical, small-molecule microarray, 635/667 nm fluorescence, primary screen (AID 1151).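 Note: Shh protein binding to compounds spotted on small-molecule microarray slides; score combines spot fluorescence intensity with signal-to-noise across triplicate slides.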 Conditions: 635 nm fluorescence, higher = more signal.

Calls of active or inactive are those of the source. Unless noted, the rule behind the calls is not given here.

Chain of Focal adhesion kinase 1 (Homo sapiens) (Q05397 whole entry, looked up): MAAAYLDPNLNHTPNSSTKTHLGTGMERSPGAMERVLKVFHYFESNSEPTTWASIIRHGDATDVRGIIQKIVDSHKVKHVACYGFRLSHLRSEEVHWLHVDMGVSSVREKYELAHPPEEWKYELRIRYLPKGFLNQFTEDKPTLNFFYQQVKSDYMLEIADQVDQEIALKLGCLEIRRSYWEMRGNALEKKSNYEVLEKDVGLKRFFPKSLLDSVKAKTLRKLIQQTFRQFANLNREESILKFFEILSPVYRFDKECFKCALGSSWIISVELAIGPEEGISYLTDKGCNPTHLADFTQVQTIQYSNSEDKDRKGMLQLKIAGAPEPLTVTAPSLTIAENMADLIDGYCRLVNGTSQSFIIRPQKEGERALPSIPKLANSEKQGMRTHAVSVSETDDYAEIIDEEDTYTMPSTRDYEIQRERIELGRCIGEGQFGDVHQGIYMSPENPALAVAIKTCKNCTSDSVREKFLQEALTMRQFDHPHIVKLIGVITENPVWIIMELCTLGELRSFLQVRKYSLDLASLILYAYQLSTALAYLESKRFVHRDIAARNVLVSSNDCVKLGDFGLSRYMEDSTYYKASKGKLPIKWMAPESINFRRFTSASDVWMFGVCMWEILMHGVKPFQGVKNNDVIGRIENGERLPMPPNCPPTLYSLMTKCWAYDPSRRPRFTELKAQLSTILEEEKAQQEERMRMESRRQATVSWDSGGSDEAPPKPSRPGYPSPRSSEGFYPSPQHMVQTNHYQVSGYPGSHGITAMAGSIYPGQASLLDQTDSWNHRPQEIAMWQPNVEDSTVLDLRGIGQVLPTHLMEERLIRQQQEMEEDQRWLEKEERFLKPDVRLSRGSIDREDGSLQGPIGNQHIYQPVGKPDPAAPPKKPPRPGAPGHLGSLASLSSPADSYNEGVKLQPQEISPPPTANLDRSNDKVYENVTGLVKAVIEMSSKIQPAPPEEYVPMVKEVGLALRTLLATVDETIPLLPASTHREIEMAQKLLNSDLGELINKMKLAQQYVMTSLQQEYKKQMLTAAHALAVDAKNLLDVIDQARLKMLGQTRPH
Chain of Luciferin 4-monooxygenase (Photinus pyralis) (P08659 whole entry, looked up): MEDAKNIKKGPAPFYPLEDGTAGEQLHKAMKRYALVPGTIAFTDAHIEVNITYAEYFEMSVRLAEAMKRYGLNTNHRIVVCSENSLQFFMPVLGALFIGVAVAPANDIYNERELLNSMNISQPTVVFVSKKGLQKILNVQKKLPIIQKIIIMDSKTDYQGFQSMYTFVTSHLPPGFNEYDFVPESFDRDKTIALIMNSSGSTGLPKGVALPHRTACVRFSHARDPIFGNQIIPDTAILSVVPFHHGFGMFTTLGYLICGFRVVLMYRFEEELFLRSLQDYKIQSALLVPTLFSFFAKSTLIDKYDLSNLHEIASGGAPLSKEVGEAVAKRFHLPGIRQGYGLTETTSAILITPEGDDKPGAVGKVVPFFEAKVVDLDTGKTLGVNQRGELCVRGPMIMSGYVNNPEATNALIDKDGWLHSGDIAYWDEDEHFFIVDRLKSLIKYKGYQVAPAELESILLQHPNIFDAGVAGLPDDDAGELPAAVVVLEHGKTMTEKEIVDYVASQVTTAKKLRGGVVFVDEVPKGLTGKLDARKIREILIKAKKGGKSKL
Chain of Torsin-1A (Homo sapiens) (O14656 whole entry, looked up): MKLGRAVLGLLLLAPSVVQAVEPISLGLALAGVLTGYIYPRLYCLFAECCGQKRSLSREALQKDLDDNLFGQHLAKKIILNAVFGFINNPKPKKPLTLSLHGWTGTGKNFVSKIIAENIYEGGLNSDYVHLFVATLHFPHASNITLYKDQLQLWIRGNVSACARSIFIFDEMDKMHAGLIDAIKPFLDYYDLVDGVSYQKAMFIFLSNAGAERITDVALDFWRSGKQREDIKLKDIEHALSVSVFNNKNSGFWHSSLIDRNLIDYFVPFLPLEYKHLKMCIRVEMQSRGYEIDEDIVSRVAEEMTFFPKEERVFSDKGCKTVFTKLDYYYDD

In the case of `C=CC[C@]1(C(=O)NCCCOC)N=C(c2ccc(OCCCO)cc2)O[C@H]1c1ccccc1`, the composite z-score in assay [1] was 1.19; in [2], 1.21; in assay [3], 0.0442; in assay [4] it was -0.922; in assay [5] it was 1.29; in [6], -0.9. The composite z-score in the assay on Lefty1 is -0.689; in assay [8], 0.566; in assay [10], 0.274; in assay [15], -0.0374; in assay [16] it was -0.0986; in the assay with Torsin-1A (Homo sapiens) [17], 0.872. Moreover, the composite z-score with Torsin-1A (Homo sapiens) [18] is 1.37; in [19], -1.62. Moreover, the z-score in [7] was 0.266; in assay [9], 0.436 (inactive); in [11], -2.26 (inactive); in assay [12], -0.747 (inactive); in [13], 0.857 (inactive); in assay [14], 0.15 (inactive).

For the compound `[N-]=[N+]=Nc1ccccc1[C@@H]1OC(c2ccc(OCCCO)cc2)=N[C@]1(Cc1ccccc1)C(N)=O`, the composite z-score in assay [1] was 1.91; in [2] it was 0.445; in [3], 0.474; in assay [4], 0.899; in assay [5] it was 0.207; in [6], -0.425. In addition, the composite z-score with Lefty1 is -0.188; in [8], 0.619; in assay [10], -0.0757; in assay [15], 0.533; in [16], 0.451; with Torsin-1A (Homo sapiens) [17], 0.245. Further, the composite z-score with Torsin-1A (Homo sapiens) [18] is 0.305; in [19] it was -0.0762. Further, the z-score was 1.86 in assay [7]; -8.14 (active) in assay [9]; -2 (inactive) in assay [11]; -0.0461 (inactive) in assay [12]; 0.195 (inactive) in assay [13]; -1.49 (inactive) in assay [14].

Consider `C=CCNC(=O)[C@@H]1[C@H]2C(=O)O[C@H](c3ccccc3)[C@H](c3ccccc3)N2[C@H](c2ccc(O)cc2)[C@@]12C(=O)Nc1ccc(C#CC3(O)CCCCCC3)cc12`, for which the composite z-score in assay [1] was 0.906; in assay [2], 0.596; in [3], 1.31; in assay [4], -1.37; in [5], 0.726; in assay [6] it was 0.749. In addition, the composite z-score in the assay on Lefty1 is 0.304; in [8], -0.321; in assay [10], 0.179; in assay [15], -0.932; in [16] it was -0.128; with Torsin-1A (Homo sapiens) [17] it was 0.16. Moreover, the figures for the composite z-score (with Torsin-1A (Homo sapiens) [18]; in [19]) were 0.781 and 1.11, respectively. For the same compound, the z-score in assay [7] is -0.9; in assay [9] it was 0.27 (inactive); in assay [11], -0.794 (inactive); in assay [12], -0.817 (inactive); in [13], -1.69 (inactive); in assay [14], -0.361 (inactive).

Take `C=C(/C(=C/C[C@@H](OC(C)=O)c1ccccc1OCCO)c1cc(C(=O)OC)ccc1OC)C(C)C`: the composite z-score in assay [1] is 1.37; in assay [2] it was 0.136; in [3], 0.0593; in [4], -0.0872; in assay [5], 0.425; in assay [6] it was 0.212. For the same compound, the composite z-score in the assay with Lefty1 was 0.282; in assay [8] it was 0.368; in [10] it was 0.332; in assay [15], -0.576; in [16], -0.024; with Torsin-1A (Homo sapiens) [17], 0.212. In addition, the figures for the composite z-score (with Torsin-1A (Homo sapiens) [18]; in assay [19]) were -0.461 and 1.02, respectively. Besides, the z-score in assay [7] was 1.68; in [9] it was -1.47 (inactive); in assay [11], -1.94 (inactive); in [12], 0.217 (inactive); in [13] it was 16.2 (active); in [14], -0.37 (inactive).

In the case of `CCCC=C(CCC)[C@@H](NC(=O)c1ccccc1)c1ccc(C(=O)OC)cc1`, the composite z-score is 0.877 in assay [1]; 0.598 in [2]; -0.17 in assay [3]; 0.214 in assay [4]; 1.06 in [5]; 1.1 in assay [6]. Moreover, the composite z-score with Lefty1 is 0.439; in assay [8] it was -0.0525; in [10] it was 0.675; in [15] it was -0.0576; in assay [16], 0.326; in the assay with Torsin-1A (Homo sapiens) [17], 0.615. Besides, the composite z-score came to 0.546 with Torsin-1A (Homo sapiens) [18] and 0.293 in [19]. In addition, the z-score in [7] is -1.71; in assay [9], 1.5 (inactive); in [11], -4.41 (inactive); in assay [12], -0.947 (inactive); in [13] it was -0.379 (inactive); in assay [14] it was 0.0425 (inactive).
